Compound activity (PubChem)
A selection: hits, their analogues and other compounds. The true share with any hit is near 3.3%.
Tau ThT inhib – blocks human tau fibril formation measured by thioflavin T. recombinant tau K18 P301L, heparin-induced fibrillization, ThT fluorescence. Potency, µM (doses to about 57.4 µM), inactives show top-dose activity, negative = inhibition, hits mostly inhibitors. 270,000 tested, 2.1% active. AID 1460; further: nearly all actives have a fitted effect of over 55% in size
Target sequence (P10636 561-689 P618L limits assumed): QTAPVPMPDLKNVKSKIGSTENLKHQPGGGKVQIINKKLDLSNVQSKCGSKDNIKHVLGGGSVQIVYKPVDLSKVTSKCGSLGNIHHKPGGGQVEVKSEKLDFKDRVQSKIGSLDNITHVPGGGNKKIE
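Fibril formation assay: tau K18 P301L at 15 uM with trace Alexa 594 label, heparin inducer 20 uM, pH 7 sodium acetate buffer, 37 C for 6 hr; endpoint ThT signal.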
Tau fibril FP – tau fibrillization inhibition (FP); Potency, µM (titrated, usually from 57.7 µM), for inactives: at the top dose activity, negative = inhibition, usual class: inhibitors; P10636; K18 P301L tau heparin fibrillization, Alexa594 FP, 6 h; AID 1468; 280,000 tested, 0.39% active; further: nearly all actives have a fitted effect of over 55% in size
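Recombinant K18 P301L […], labeled with Alexa 594 at 0.24 uM over 15 uM unlabeled; heparin inducer 20 uM final; 37 C, 6 hr; FP endpoint.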
NPSR antag – blocks cAMP signaling of the human neuropeptide S receptor; Q6W5P4; CHO-NPSR cells, cAMP TR-FRET, antagonist mode; Potency, µM (top dose mostly 38.3 µM), without a hit: top-dose activity change, negative = inhibition, usual class: inhibitors; 220,000 tested, 1% active; AID 1461; further: nearly all actives have a fitted effect of over 50% in size
Target sequence (Q6W5P4 whole entry, looked up): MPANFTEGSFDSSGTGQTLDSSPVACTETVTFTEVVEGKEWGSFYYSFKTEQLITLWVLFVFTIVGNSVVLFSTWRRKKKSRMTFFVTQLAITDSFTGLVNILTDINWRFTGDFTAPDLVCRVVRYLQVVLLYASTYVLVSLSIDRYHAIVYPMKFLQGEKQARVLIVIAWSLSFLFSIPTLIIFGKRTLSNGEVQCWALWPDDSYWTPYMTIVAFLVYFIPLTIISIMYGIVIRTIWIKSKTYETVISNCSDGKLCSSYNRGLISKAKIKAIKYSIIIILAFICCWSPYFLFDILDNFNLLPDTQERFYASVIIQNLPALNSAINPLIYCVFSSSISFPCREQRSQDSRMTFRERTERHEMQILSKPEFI
Luc counter – counter-screen: inhibitors of Kinase-Glo firefly luciferase; Q27757; Kinase-Glo luciferase, ATP luminescence, 8 min; Potency, µM (top dose mostly 38.3 µM), for the others: at the top dose activity change, negative = inhibition, actives largely listed as inhibitors; 200,000 tested, 0.28% active; AID 1379; further: nearly all actives have a fitted effect of over 60% in size
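Compounds were added to a substrate mix at pH 7.2 (50 mM imidazole, 10 uM ATP, within the enzyme's linear range), followed by Kinase-Glo detection reagent; luminescence was measured after 8 minutes at ambient temperature.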
Tau fluor cs – counter-screen for tau fibril formation inhibitors; tau K18 P301L Alexa594 fluorescence, heparin fibrillization; Potency, µM (highest dose often 57.7 µM), without a hit: top-dose activity change, negative = decrease; 280,000 tested, 0.93% active; further: nearly all actives have a fitted effect of over 55% in size
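Human tau K18 P301L (15 uM unlabeled, 0.24 uM Alexa 594-labeled) in 100 mM sodium acetate pH 7 with 20 uM heparin, 6 hr at 37 C. ThT 30 uM added, 1 hr ambient; Alexa 594 FP and total fluorescence read at 555/632 nm.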
* hit, by the source's call; ? = inconclusive; nt = not tested or not shown; [ ] = dose if it differs, or a comment. The call rests on the fitted dose curve; in most records, active means well fitted curve in the direction sought with a large enough effect; inconclusive means small, poorly fitted or top-dose-only effect, or another doubt; inactive means no such curve, though single readings can be large; an effect the other way counts as inactive or inconclusive. On the % scale 0 is the no-effect control and ±100 the full control effect; potency means the concentration at half of the fitted maximal effect.

SMILES	Tau ThT inhib	Tau fibril FP	NPSR antag	Luc counter	Tau fluor cs
Cc1ccc2c(Cl)c(C(=O)Nc3ccc4c(c3)OCO4)sc2c1	?	7%	6.3µM*	-1%	-12%
COc1ccc(N2CCN(CCCNC(=O)c3nnc(Cc4ccccc4Cl)o3)CC2)cc1	?	7%	nt	nt	-20%
CCCS(=O)(=O)c1ncc(Cl)c(C(=O)Nc2c(C(=O)Nc3ccccc3)oc3ccccc23)n1	7.1µM*	-8%	nt	nt	?
COC(=O)C1CCN(S(=O)(=O)c2ccc(N3CCCCS3(=O)=O)cc2)CC1	0%	8%	nt	nt	1%
COc1ccc(NC(=O)CSc2nnc3scc(-c4ccc(Cl)cc4)n23)cc1	?	14%	nt	nt	-25%
COC(=O)Cc1[nH]n(-c2nc3ccccc3s2)c(=O)c1C(C)=O	-26%	3%	-4%[46.1 µM]	?	-9%
CS(=O)(=O)c1sc2nc(-c3cccs3)cc(-c3ccccc3)c2c1N	?	-3%	10µM*	4%	-12%
CCNc1nc(NC(C)C)nc(N(C#N)CCOc2ccc(Cl)cc2Cl)n1	?	-11%	10µM*	-2%	-26%
CCc1cccc2cc3c(N)c(C(=O)Nc4ccc(S(=O)(=O)N5CCCC5)cc4)sc3nc12	5.6µM*	?	-7%	-6%	?
O=C(O)c1cccc(N/N=C/c2ccc(-c3ccccc3)cc2)c1	14µM*	-6%	-10%	-1%	?
Cc1ccc(-c2nc(-c3ccccn3)no2)cc1[N+](=O)[O-]	?	4%	-3%	nt	-4%
O=C(CN1C(=O)S/C(=C\C=C\c2ccccc2)C1=O)Nc1cccc(O)c1	?	?	-23%	-3%	16µM*[quencher]
COc1ccc(N2CCN(c3csc4ccccc4c3=O)CC2)cc1	11µM*	-5%	nt	nt	?
CC1(C)CC(=O)C=C(NC2=CC3OC(c4ccccc4)OCC3OC2=O)C1 (stereo unspecified)	18µM*	?	2.5µM*	1%	-7%
CCOCCCNC(=O)C(c1ccc(C)cc1)N(Cc1ccc2c(c1)OCO2)C(=O)c1ccccc1O (stereo unspecified)	-12%	1%	nt	nt	-8%
C[n+]1ccc(/C=N/Nc2nc(Cl)c(C#N)c(Cl)c2Cl)cc1	13µM*	-5%	-27%	-18%	11µM*[quencher]
Cc1cccc(-n2c(C)cc(/C=C3\C(=N)N4N=C(CC(C)C)SC4=NC3=O)c2C)c1	1%	?	-33%	-4%	8%
COc1ccc(N/N=C(/N=Nc2nc(C)cc(=O)[nH]2)c2ccccc2)cc1	4.5µM*	3%	-11%[46.1 µM]	8.9µM*	?
N[C@@H](Cc1c[nH]c2ccc(O)cc12)C(=O)O	28µM*	?	?	-3%	?
CN(C)c1nc(N/N=C/c2ccccc2O)nc(Nc2ccc(F)cc2)n1	?	?	-42%	nt	8.9µM*[quencher]
CC(C)n1nnc2cc(C(=O)O)ccc21	-5%	9%	nt	-1%[39.9 µM]	-6%
COC(=O)c1sc(NC(=O)c2ccoc2C)nc1C	-10%	-3%	0%[46.1 µM]	7.9µM*	-6%
C/C(CCC(=O)OC[C@@H]1O[C@H](C#Cc2ccccc2)C=C[C@@H]1Oc1ccc(C)cc1)=N/OC[C@@H](O)[C@H]1O[C@H]2OC(C)(C)O[C@H]2[C@@H]1O	3%[11.5 µM]	-1%[11.6 µM]	nt	nt	-3%[11.6 µM]
COC(=O)c1sc2nc(-c3ccco3)ccc2c1N	7.1µM*	1%	-4%[46.1 µM]	?	?
COc1ccc(NC(=O)C(C)n2nnc3sc(-c4ccccc4)cc3c2=O)cc1Cl (stereo unspecified)	14µM*	?	nt	nt	?
SMILES	Tau ThT inhib	Tau fibril FP	NPSR antag	Luc counter	Tau fluor cs
Cc1ccc(NC(=O)Cn2c(=O)n(Cc3ccccc3)c(=O)c3c(C)c(C(=O)N(C)C)sc32)c(C)c1	0%	-8%	nt	nt	-19%
Nc1nonc1OCCN1CCN(c2ccc([N+](=O)[O-])c3cccnc23)CC1	18µM*	-1%	-46%	nt	?
COc1ccc(-c2csc(Nc3ccccc3)n2)cc1	?	6%	-34%	-4%	28µM*[quencher]
CCOc1cc(/C=C2/COc3ccccc3C2=O)ccc1OCC(=O)N(C)C	?	8%	1%	2%	5%
COc1ccc2c(c1)OC/C(=C/c1ccc(OC)c(OC)c1)C2=O	11µM*	-6%	nt	-10%	?
CC(=O)c1cc(-c2ccccc2)n(CC(=O)Nc2ccc(C)cc2C)c1C	-10%	-12%	nt	nt	-4%
Cc1ccccc1CCNC(=O)c1cc2ccccn2n1	-14%	-4%	nt	nt	-7%
O=C(O)c1cccc(S(=O)(=O)Nc2ccc([N+](=O)[O-])cc2O)c1	-25%	?	30%	nt	-24%
O=C1ON=C(c2cccc([N+](=O)[O-])c2)/C1=C/c1ccc(O)cc1	?	4%	10µM*	0%	-20%
Cc1ccc(S(=O)(=O)NCCc2cn3ccsc3n2)c(C)c1	-2%	-2%	nt	nt	-6%
O=C(Cc1cccs1)NCc1ccccc1	14%	3%	-14%[46.1 µM]	-3%	10%
CCOc1cccc(NC(=O)C2CC(=O)N(CC)C(=Nc3ccc(F)cc3)S2)c1 (stereo unspecified)	8%	?	nt	nt	?
CC(=O)C1=C(O)C=C2Oc3c(C(C)=O)c(O)c(C)c(O)c3C2(C)C1=O (stereo unspecified)	-8%	-11%	nt	-1%	-18%
Cc1ccc(C2=NN(CC(=O)NCCN(CC(C)C)CC(C)C)C(=O)CC2)cc1	4%	4%	nt	nt	-4%
COc1ccc2c(c1)c(=O)c(S(=O)(=O)c1ccccc1)cn2CC(=O)Nc1ccc(C)c(Cl)c1	12%	?	nt	nt	?
CCOc1ccc(NC(=O)c2cc3c(n(-c4ccc(OC)cc4)c2=O)CC(C)(C)CC3=O)cc1	?	8%	nt	nt	?
COCCn1nnnc1CN(Cc1cc2cc(OC)c(OC)cc2[nH]c1=O)C1CCCC1	0%	-10%	-16%[46.1 µM]	-1%	-2%
COc1ccc2nc(Nc3sc4c(c3C(N)=O)CCCC4)sc2c1	7.1µM*	2%	-8%	0%	?
COc1ccc2[nH]c(C(=O)c3ccccc3)cc2c1	-14%	-4%	nt	-2%	-8%
Cc1ccc(NCC(O)C(O)C(O)CO)c(N=Nc2ccccc2)c1C (stereo unspecified)	2.5µM*	10%	-12%	nt	13µM*[quencher]
Cc1ccccc1CNC(=O)Cn1cc2c(n1)-c1c(oc(C(=O)N3CCCC3)c1C)CC2	?	1%	nt	nt	-12%
CCC(C(=O)Nc1ccc(C)c(Cl)c1)n1c(=O)c(-c2ccccc2NC(C)=O)nc2ccccc21 (stereo unspecified)	-4%	6%	nt	nt	1%
O=C(NN1C(=O)/C(=C\c2ccc(O)c([N+](=O)[O-])c2)SC1=S)c1ccccc1Cl	3.2µM*	14%	?	nt	?
CC(C)=NNc1nc(-c2ccccc2)cs1	1%	-3%	16%	-11%	10%
CSc1nsc(/C=C/Nc2ccc(F)cc2F)c1C#N	14µM*	-11%	-32%	4%	?
